Experimental data reported in PubChem BioAssay (NCATS).
Results filed as inconclusive are left out. A call without a number means that no potency is given here. A number with no mark means an inactive call. The source made the active and inactive calls. Calls come from the whole dose curve; as a rule, active = well fitted cell-killing curve with a large enough effect; inconclusive = small, poorly fitted or top-dose-only effect, or effect the other way; inactive = no such curve, though single readings can be large or run the other way.

test: Viability qHTS for spleen associated tyrosine kinase inhibitor (SYKi) naive MV4-11 cells (AID 1963823); details: MV4-11 AML viability, CellTiter-Glo luminescence, 72 h; series mostly up to 45 µM; note: nearly all actives have a fitted effect of over 40% in size
Summary of the method: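 SYKi-naive MV4-11 AML cells, 500 per well, were exposed to library compounds for 72 hr at 37 C, 5% CO2. Viability was then read by CellTiter-Glo luminescence after 10 min at room temperature.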
Potency is the fitted concentration of half-maximal effect.

Compound | Potency | viability (% of control)
COc1cc(/C=C/CO)ccc1O[C@@H]1O[C@H](CO)[C@@H](O)[C@H](O)[C@H]1O | inactive | 
CC1=C2C3OC(=O)C(C)C3(O)CCC2(C)CCC1=O (configuration not stated) | inactive | 
C=C1CCC2C(C)(C)CC(O)CC2(C)C1CCC(C)CC(=O)O (configuration not stated) | inactive | 
C/C(=C\CCC(C)CCO)C(=O)O[C@@H]1[C@@H](O)[C@H](OC2OC=C(C(=O)O)C3CCC(C)(O)C23)O[C@H](CO)[C@H]1O (some centres not stated) | inactive | 
C[C@@H]1CC[C@@]23CC[C@]4(C)[C@@](C=CC5[C@@]6(C)CC[C@H](O)C(C)(C)C6CC[C@]54C)(OC2=O)C3[C@H]1C (some centres not stated) | inactive | 
CCC(C)(O)C(O)C(=O)OCc1ccc(O[C@@H]2O[C@H](CO)[C@@H](O)[C@H](O)[C@H]2O)c(OC)c1 (some centres not stated) | inactive | 
C/C=C1/CC2C(=O)Nc3cc(O)c(OC)cc3C(=O)N2C1 (configuration not stated) | 16.1 µM (active) | 
CCCCC1CCC(c2nc(-c3ccncc3)no2)CC1 (configuration not stated) | inactive | 
C=C(C)[C@@H](C)[C@H]1O[C@]23C[C@]4(CO2)C(CCC2[C@@]5(C)CC[C@H](O[C@@H]6OC[C@H](O)[C@H](O[C@@H]7O[C@H](CO)[C@@H](O)[C@H](O)[C@H]7O)[C@H]6O[C@@H]6O[C@@H](CO)[C@H](O)[C@H]6O)C(C)(C)C5CC[C@]24C)C3[C@@](C)(O)[C@@H]1OC(C)=O (some centres not stated) |  | 73.4% [at 9.25 µM]
Cc1cc(C)nc(SCC(=O)Nc2ncc(Cc3cccc4ccccc34)s2)n1 | 7.31 µM (active) | 
COc1ccc(C2=CC(=O)OC2Cc2ccc(O)cc2)c(O)c1 (configuration not stated) | inactive | 
OC[C@H]1O[C@@H](OCCc2ccc(O)cc2)[C@H](O[C@@H]2OC[C@](O)(CO)[C@H]2O)[C@@H](O)[C@@H]1O | inactive | 
CN(C/C=C/C#CC(C)(C)C)Cc1cccc2ccccc12 | inactive | 
CC(CN1c2ccccc2Sc2ccccc21)N(C)C (configuration not stated) | inactive | 
N#Cc1ccc(-c2ccc(S(=O)(=O)Nc3cccc(N)n3)cc2)cc1 | 8.2 µM (active) | 
CCOc1ccc(C(Nc2ccccn2)c2ccc3ccc(C)nc3c2O)cc1C (configuration not stated) | 23.1 µM (active) | 
C=C1[C@@H](C)[C@H]2[C@H](Cc3c[nH]c4ccccc34)NC(=O)[C@]23C(=O)/C=C/C(=O)[C@H](O)/C(C)=C\[C@@H](C)C/C=C/[C@H]3[C@@H]1O | 2 µM (active) | 
COc1ccc(NC(=O)C2C[C@H](C)CC[C@H]2C(C)C)cc1 (some centres not stated) | inactive | 
C=C1CCC2C(C)(C(=O)O)CCCC2(C)C1CCC1=CCOC1=O (configuration not stated) | inactive | 
Clc1ccc2c(c1)N=C(N1CCNCC1)c1ccccc1N2 | 20.6 µM (active) | 
CC(=O)[C@H]1CC[C@H]2[C@@H]3CC=C4C[C@@H](OS(=O)(=O)O)CC[C@]4(C)[C@H]3CC[C@]12C | inactive | 
C=CC/C=C\C/C=C\CCCCCCCc1cccc(O)c1C(=O)O | inactive | 
NS(=O)(=O)c1ccc(N2CCN(CC[C@@H]3OCCc4ccccc43)CC2)cc1 | 11.6 µM (active) | 
O=C1NC(Cc2c[nH]c3ccccc23)C(=O)NC1Cc1cnc[nH]1 (configuration not stated) | inactive | 
C[C@@H]1CC2C3C[C@H](F)C4=CC(=O)C=C[C@]4(C)[C@@]3(F)[C@@H](O)C[C@]2(C)[C@@]1(OC(=O)c1ccco1)C(=O)SCF (some centres not stated) | 6.61 µM (active) | 
CC1OC(O[C@H]2CC[C@@]3(C)C(CC[C@]4(C)C3CC=C3C5CC(C)(C)CC[C@]5(C(=O)OC5OC(CO)C(OC6OC(COC7OCC(O)C(O)C7O)C(O)C(O)C6O)C(O)C5O)CC[C@]34C)C2(C)C)C(O)C(O)C1OC1OCC(OC2OCC(O)C(O)C2O)C(O)C1O (some centres not stated) | 0.155 µM (active) | 
COc1cc2ncnc(Nc3ccc(O)cc3)c2cc1OC | 3.26 µM (active) | 
